Measured values as given in PubChem BioAssay.
Activity calls are given as the source filed them. Unless noted, the rule behind the calls is not given here.

Experiments:
[1] = test system: Wnt5a (protein binding on small-molecule microarray); test: small molecules binding Wnt5a protein – biophysical, small-molecule microarray, 635/667 nm fluorescence, primary screen (AID 1142); details: 635 nm fluorescence, higher = more signal;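 note: fluorescence read at 667 nm with signal to noise per printed feature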
[2] = ATP-based viability of Huh7 replicon cells – cell-based, CellTiter-Glo luminescence, basal, 48 h, cytotoxicity control for HCV replication inhibitor project, primary screen (AID 1143); details: higher = more signal, called active from +8 up or from −8 down;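 note: Huh7 hepatoma cells carrying a hepatitis C replication reporter with no stimulus; test concentration not given here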
[3] = Pseudomonas biofilm growth suppression – PAO1 strain, BacTiter-Glo luminescence, LB-PBS, primary screen (AID 1144); details: P. aeruginosa PAO1 biofilm, 12 h, higher = more signal
[4] = basal CRE-LacZ reporter activity in PC12 – cell-based, unstimulated, primary screen (AID 1145); details: no forskolin, luminescence, 4.5 h, higher = more signal, called active from +8 up or from −8 down
[5] = forskolin-driven CRE-LacZ activity in PC12 – cell-based, CRE-LacZ reporter, forskolin-stimulated, primary screen (AID 1146); details: luminescence, 4.5 h, higher = more signal, called active from +8 up or from −8 down;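 note: PC12 cells with 6xCRE LacZ reporter stimulated by forskolin 10 µM; beta-galactosidase reporter signal reflecting CREB driven transcription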
[6] = biological target: Streptavidin (Streptomyces avidinii) (UniProt P22629); test: compounds binding control protein streptavidin – biophysical, small-molecule microarray, 635/667 nm fluorescence, artefact control for SMM compound annotation, primary screen (AID 1147); details: higher = more signal;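 note: signal reflects streptavidin binding to arrayed compounds as a control protein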
[7] = probe aInhba binding on compound microarray – biochemical, small-molecule microarray, 635/667 nm fluorescence, primary screen (AID 1148); details: higher = more signal;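 note: score merges 667nm spot fluorescence with signal-to-noise for antibody binding to printed compounds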
Torsin-1A (Homo sapiens) [8] = biological target: Torsin-1A (Homo sapiens) (UniProt O14656); test: TOR1A wild-type binding on microarray – cell lysate, small-molecule microarray, lysate, 635/667 nm, primary screen (AID 1149); details: COS7 hTOR1A-WT lysate, 635 nm fluorescence, higher = more signal
Torsin-1A (Homo sapiens) [9] = biological target: Torsin-1A (Homo sapiens) (UniProt O14656); test: torsin A mutant lysate binding on microarrays – cell lysate, small-molecule microarray, COS7 lysate, 635/667 nm fluorescence, primary screen (AID 1150); details: COS7 hTOR1A mutant lysate, 635 nm fluorescence, higher = more signal;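 note: score pools 667 nm emission and signal to noise measuring lysate protein binding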
[10] = test system: Sonic hedgehog protein (Shh); test: Sonic hedgehog microarray binding compounds – biochemical, small-molecule microarray, 635/667 nm fluorescence, primary screen (AID 1151); details: 635 nm fluorescence, higher = more signal;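 note: Shh protein binding to compounds spotted on small-molecule microarray slides; score combines spot fluorescence intensity with signal-to-noise across triplicate slides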
[11] = optical density shifts of acrAB sulA E. coli – strain DRC41, OD650, 48 h, E. coli filamentation inducer project, primary screen (AID 1152); details: higher = more signal, called active from +8 up or from −8 down;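 note: E. coli MC1000 strain DRC41 lacking acrAB efflux pump and sulA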
[12] = probe aLefty1 binding on compound microarray – biochemical, small-molecule microarray, 635/667 nm fluorescence, primary screen (AID 1153); details: higher = more signal;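 note: score merges spot fluorescence with signal-to-noise ratio from the scanned slide images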
[13] = plasmodial surface anion channel blockers, osmotic lysis – cell-based, P. falciparum Indochina, OD700, 1 h, primary screen (AID 1154); details: P. falciparum Indochina infected RBC osmotic lysis, higher = more signal, called active from +8 up or from −8 down
[14] = plasmodial surface anion channel blockers, osmotic lysis – cell-based, P. falciparum Indochina, OD700, 2 h, primary screen (AID 1155);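 note: lysis reports solute entry through the parasite surface anion channel PSAC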; details: P. falciparum Indochina infected erythrocytes, higher = more signal, called active from +8 up or from −8 down
[15] = changes in parasitized red cell lysis, either direction – P. falciparum Indochina, OD700, 3 h, PSAC antagonist project, primary screen (AID 1156); details: P. falciparum-infected erythrocytes, osmotic lysis, higher = more signal, called active from +8 up or from −8 down
[16] = plasmodial surface anion channel blockers, osmotic lysis – cell-based, P. falciparum Indochina, OD700, 18 h, primary screen (AID 1157); details: P. falciparum Indochina infected erythrocytes, osmotic lysis OD700, 18 h; higher = more signal, called active from +8 up or from −8 down
[17] = S6 kinase pathway phospho-S6 level changes – cell-based, A549, cytoblot, luminescence, serum-stimulated, primary screen (AID 1158); details: 5 h, higher = more signal;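 note: serum-stimulated A549 lung adenocarcinoma cells; signal is phosphorylated S6 detected by cytoblot immunostaining with HRP secondary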
[18] = biological target: NADPH oxidase 2 (Homo sapiens) (UniProt P04839); test: compounds shifting NOX2 Amplex Red fluorescence – cell-based, HEK293-NOX2, PMA-stimulated, NOX inhibitor project, primary screen (AID 1159); details: 45 min, higher = more signal, called active from +8 up or from −8 down; note: test concentration not given here
[19] = biological target: NADPH oxidase 4 (Homo sapiens) (UniProt Q9NPH5); test: compounds shifting NOX4 Amplex Red fluorescence – cell-based, HEK293-NOX4, tetracycline-induced, NOX inhibitor project, primary screen (AID 1160); details: HEK293-NOX4, Amplex Red H2O2 fluorescence, 45 min; higher = more signal, called active from +8 up or from −8 down
[20] = biological target: NADPH oxidase 5 (Homo sapiens) (UniProt Q96PH1); test: compounds shifting NOX5 Amplex Red fluorescence – cell-based, HEK293-NOX5, NOX inhibitor project, primary screen (AID 1161); details: HEK293-NOX5, ionomycin, 45 min, higher = more signal
Sequence of NADPH oxidase 5 (Homo sapiens) (Q96PH1 whole entry, looked up): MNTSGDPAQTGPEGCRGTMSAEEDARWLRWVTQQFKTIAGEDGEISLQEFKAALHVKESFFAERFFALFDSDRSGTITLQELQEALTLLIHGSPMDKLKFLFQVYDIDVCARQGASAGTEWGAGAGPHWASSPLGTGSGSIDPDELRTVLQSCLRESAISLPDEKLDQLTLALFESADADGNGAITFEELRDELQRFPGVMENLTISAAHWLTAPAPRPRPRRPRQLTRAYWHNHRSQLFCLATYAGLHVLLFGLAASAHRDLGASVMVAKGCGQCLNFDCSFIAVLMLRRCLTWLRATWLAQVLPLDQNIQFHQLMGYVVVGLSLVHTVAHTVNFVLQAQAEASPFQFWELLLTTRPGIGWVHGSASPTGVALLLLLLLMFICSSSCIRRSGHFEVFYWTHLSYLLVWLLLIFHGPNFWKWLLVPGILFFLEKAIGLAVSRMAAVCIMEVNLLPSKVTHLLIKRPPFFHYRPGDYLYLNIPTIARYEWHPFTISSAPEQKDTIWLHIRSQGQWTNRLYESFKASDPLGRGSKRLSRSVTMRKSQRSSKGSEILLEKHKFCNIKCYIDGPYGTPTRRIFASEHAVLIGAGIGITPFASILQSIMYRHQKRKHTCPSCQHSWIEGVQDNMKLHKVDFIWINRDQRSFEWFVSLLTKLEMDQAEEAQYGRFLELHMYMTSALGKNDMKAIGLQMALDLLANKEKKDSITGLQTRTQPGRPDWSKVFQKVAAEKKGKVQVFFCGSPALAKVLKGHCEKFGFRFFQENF

Sequence of NADPH oxidase 2 (Homo sapiens) (P04839 whole entry, looked up): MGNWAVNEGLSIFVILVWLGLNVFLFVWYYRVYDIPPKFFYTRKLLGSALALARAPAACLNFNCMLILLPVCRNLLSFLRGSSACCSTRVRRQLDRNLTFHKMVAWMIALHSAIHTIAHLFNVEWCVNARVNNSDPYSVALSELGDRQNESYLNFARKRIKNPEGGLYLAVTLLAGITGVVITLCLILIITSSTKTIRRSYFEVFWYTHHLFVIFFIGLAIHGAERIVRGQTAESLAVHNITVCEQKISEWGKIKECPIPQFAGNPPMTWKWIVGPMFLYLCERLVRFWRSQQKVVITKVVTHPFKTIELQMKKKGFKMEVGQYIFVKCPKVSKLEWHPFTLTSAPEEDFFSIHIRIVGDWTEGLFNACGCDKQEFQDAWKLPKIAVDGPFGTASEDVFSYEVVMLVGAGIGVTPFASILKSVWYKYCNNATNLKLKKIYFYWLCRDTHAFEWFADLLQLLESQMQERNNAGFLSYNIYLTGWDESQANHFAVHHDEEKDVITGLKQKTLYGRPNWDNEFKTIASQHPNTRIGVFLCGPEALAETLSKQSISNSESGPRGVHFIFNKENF
Sequence of NADPH oxidase 4 (Homo sapiens) (Q9NPH5 whole entry, looked up): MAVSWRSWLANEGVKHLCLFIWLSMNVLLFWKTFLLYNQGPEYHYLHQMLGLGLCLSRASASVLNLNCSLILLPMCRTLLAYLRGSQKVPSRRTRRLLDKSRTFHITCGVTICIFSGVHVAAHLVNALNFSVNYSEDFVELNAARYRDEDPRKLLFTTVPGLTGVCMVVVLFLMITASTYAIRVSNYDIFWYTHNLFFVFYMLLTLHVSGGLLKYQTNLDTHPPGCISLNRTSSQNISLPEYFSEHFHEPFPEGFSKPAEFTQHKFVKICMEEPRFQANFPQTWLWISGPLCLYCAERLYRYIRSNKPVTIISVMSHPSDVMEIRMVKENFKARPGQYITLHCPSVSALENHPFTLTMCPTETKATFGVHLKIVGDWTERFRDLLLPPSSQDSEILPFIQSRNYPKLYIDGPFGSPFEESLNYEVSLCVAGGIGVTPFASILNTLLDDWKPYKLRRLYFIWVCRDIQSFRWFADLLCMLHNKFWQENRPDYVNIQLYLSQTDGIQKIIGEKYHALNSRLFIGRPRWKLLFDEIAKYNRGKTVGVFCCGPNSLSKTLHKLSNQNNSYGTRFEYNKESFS
Sequence of Streptavidin (Streptomyces avidinii) (P22629 whole entry, looked up): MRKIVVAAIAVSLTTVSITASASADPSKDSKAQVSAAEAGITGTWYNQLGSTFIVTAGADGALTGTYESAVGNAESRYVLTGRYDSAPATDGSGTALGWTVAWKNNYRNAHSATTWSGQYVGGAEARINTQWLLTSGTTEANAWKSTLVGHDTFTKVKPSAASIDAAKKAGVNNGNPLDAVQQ
Sequence of Torsin-1A (Homo sapiens) (O14656 whole entry, looked up): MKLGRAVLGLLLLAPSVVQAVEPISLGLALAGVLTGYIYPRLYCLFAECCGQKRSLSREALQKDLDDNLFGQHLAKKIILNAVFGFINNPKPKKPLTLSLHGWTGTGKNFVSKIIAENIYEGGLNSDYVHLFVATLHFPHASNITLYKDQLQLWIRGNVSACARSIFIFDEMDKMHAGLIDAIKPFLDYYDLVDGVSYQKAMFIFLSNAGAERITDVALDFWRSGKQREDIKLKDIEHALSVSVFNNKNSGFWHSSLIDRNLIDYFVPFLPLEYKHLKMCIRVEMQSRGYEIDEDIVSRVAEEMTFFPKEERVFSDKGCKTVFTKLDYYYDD

| SMILES | composite z-score [1] | z-score [2] | z-score [3] | z-score [4] | z-score [5] | composite z-score [6] | composite z-score [7] | composite z-score (Torsin-1A (Homo sapiens) [8]) | composite z-score (Torsin-1A (Homo sapiens) [9]) | composite z-score [10] | z-score [11] | composite z-score [12] | z-score [13] | z-score [14] | z-score [15] | z-score [16] | z-score [17] | z-score [18] | z-score [19] | z-score [20] |
| --- | --- | --- | --- | --- | --- | --- | --- | --- | --- | --- | --- | --- | --- | --- | --- | --- | --- | --- | --- | --- |
| CC(=O)O[C@H]1C2=C(C(=O)[C@@H]3O[C@@H]31)[C@H]1C(C)O[C@@H]2[C@@]23C(=O)[C@@H]4O[C@@H]4[C@@H](O)C2=CO[C@H](C)[C@@H]13 (stereo not given in full) | 0.129 | -1.6 (inactive) | 0.968 (inactive) | 0.108 (inactive) | 4.27 (inactive) | -0.503 | -0.214 | 0.0116 | 0.0652 | 0.283 | -0.0954 (inactive) | -0.191 | -0.0129 (inactive) | -0.215 (inactive) | -0.0291 (inactive) | -0.12 (inactive) | -0.56 | 0.735 (inactive) | 0.358 (inactive) | -0.388 |
| COCCCNC(=O)[C@]1(Cc2ccccc2)N=C(c2ccc(OCCCO)cc2)O[C@@H]1c1ccccc1 | 0.424 | -2.94 (inactive) | -0.0581 (inactive) | 0.423 (inactive) | -1.36 (inactive) | 0.661 | 0.142 | 0.445 | 0.992 | -0.521 | -1.43 (inactive) | 0.301 | 26.9 (active) | 18.6 (active) | 0.972 (inactive) | 2.34 (inactive) | -0.612 | -1.04 (inactive) | 0.654 (inactive) | 1.1 |
| COC(=O)[C@H](C)NC(=O)CCC1CC(OC(=O)NCCc2ccc(F)cc2)CC2(CCCC(COC(=O)NCCc3ccc(Cl)cc3)O2)O1 (stereo not given in full) | 0.606 | -0.195 (inactive) | -0.739 (inactive) | -0.0732 (inactive) | -0.195 (inactive) | 1.07 | -0.0937 | 2.31 | -0.177 | 1.31 | 0.954 (inactive) | -0.0464 | 1.83 (inactive) | 0.316 (inactive) | -0.0413 (inactive) | 0.2 (inactive) | 0.0808 | 0.431 (inactive) | 0.778 (inactive) | 0.612 |
| O=C1C2=CC[C@H]3C(=O)N(Cc4ccc5c(c4)OCO5)C(=O)[C@H]3[C@H]2[C@H](O)[C@@H]2O[C@H]12 | -0.0194 | 0.279 (inactive) | -0.0992 (inactive) | -0.385 (inactive) | -0.454 (inactive) | 0.57 | -0.0933 | 0.475 | 0.677 | 0.495 | 0.0561 (inactive) | -0.0464 | -1 (inactive) | -0.507 (inactive) | -0.906 (inactive) | 0.0094 (inactive) | 0.116 | -0.382 (inactive) | -0.111 (inactive) | 0.104 |
| C[C@@H]1C=CCC(=O)OC[C@H](C)C(=O)N[C@@H](C)C(=O)OC1 | 0.268 | -0.568 (inactive) | -0.298 (inactive) | -0.887 (inactive) | -0.24 (inactive) | 0.34 | -0.0044 | 1.51 | 0.527 | 1.3 | 0.811 (inactive) | -0.0104 | 0.378 (inactive) | 0.371 (inactive) | 0.623 (inactive) | 0.342 (inactive) | -0.276 | -0.727 (inactive) | 0.527 (inactive) | 0.619 |
| COc1ccc([Si](C)(C)[C@@H]2[C@@H](CCO)O[C@]3(C(=O)N(Cc4ccc(NC(C)=O)cc4)c4ccccc43)[C@H]2C)cc1 | 0.913 | -8.01 (active) | 0.525 (inactive) | 3.57 (inactive) | -2.33 (inactive) | 0.627 | 0.16 | 0.412 | 1.21 | 1.35 | 0.694 (inactive) | 0.16 | 23 (active) | 7.13 (inactive) | -0.199 (inactive) | 0.0087 (inactive) | 0.339 | -0.371 (inactive) | -0.0308 (inactive) | 0.207 |
| CO[C@H]1O[C@H](CO)[C@@H](OC(=O)Nc2ccc(C#N)cc2)[C@H](OC(=O)c2cc3ccccc3[nH]2)[C@H]1OC(=O)c1cc2ccccc2[nH]1 | 0.436 | -3.88 (inactive) | -2.05 (inactive) | 0.484 (inactive) | -1.03 (inactive) | 0.779 | -0.0011 | 0.91 | 1.36 | 0.746 | 2.89 (inactive) | 0.254 | 3.44 (inactive) | 0.178 (inactive) | 1.71 (inactive) | -0.418 (inactive) | 2.06 | -3.9 (inactive) | -0.214 (inactive) | -4.49 |
| [N-]=[N+]=NCc1ccccc1[C@@H]1OC(c2ccc(OCCCO)cc2)=N[C@]1(Cc1ccccc1)C(=O)N1CCOCC1 | 0.599 | -3.55 (inactive) | 0.369 (inactive) | -0.0017 (inactive) | 0.531 (inactive) | 1.66 | 0.618 | 3.2 | 3.32 | 0.0283 | 0.854 (inactive) | 0.904 | 16.7 (active) | 2.9 (inactive) | 2.49 (inactive) | 1.01 (inactive) | 0.131 | -1.85 (inactive) | -0.253 (inactive) | -1.21 |
| [N-]=[N+]=Nc1ccccc1C[C@@]1(C(N)=O)N=C(c2ccc(OCCCO)cc2)O[C@@H]1c1ccccc1 | 0.0445 | -4.04 (inactive) | -0.616 (inactive) | 0.377 (inactive) | -1.39 (inactive) | 1.08 | 0.0561 | 0.296 | 0.355 | -0.714 | -0.307 (inactive) | 0.506 | 27.3 (active) | 22.4 (active) | 2.73 (inactive) | 2.47 (inactive) | 1.4 | -2.2 (inactive) | 0.249 (inactive) | -1.75 |
